Measured values taken from PubChem BioAssay AID2551 (National Center for Advancing Translational Sciences (NCATS), 2010).
The campaign covered roughly 310,000 compounds. About 17,000 (5.5%) were called active. Roughly 11% stayed inconclusive and do not appear here. Calls follow the shape of the dose curve; as a rule, active = well fitted inhibition curve with a large enough effect; inconclusive = small, poorly fitted or top-dose-only effect, or effect the other way; inactive = no such curve, though single readings can be large or run the other way. Many of the other results were omitted from the sample, so actives are more common in it than they were.

Target: Nuclear receptor ROR-gamma (Mus musculus) (UniProt P51450)
Sequence (P51450 whole entry, looked up): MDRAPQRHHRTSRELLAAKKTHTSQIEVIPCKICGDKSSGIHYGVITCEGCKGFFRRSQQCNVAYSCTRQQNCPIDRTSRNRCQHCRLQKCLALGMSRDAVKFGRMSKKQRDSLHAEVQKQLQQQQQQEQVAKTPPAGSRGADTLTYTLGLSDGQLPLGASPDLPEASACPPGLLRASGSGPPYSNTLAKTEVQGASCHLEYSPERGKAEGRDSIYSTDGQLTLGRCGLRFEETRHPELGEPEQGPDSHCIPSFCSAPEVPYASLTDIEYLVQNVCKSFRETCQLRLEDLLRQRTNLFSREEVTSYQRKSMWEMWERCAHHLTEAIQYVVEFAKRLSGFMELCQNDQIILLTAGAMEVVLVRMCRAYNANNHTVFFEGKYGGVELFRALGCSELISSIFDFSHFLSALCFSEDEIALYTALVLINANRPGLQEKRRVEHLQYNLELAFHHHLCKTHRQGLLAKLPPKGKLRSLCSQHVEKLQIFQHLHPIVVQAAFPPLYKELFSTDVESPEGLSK
Test: qHTS for inhibitors of ROR gamma transcriptional activity; also: nearly all actives have a fitted effect of over 60% in size
Settings: Drosophila S2 Gal4-RORgamma UAS-luciferase reporter, 20 h; series mostly up to 53.6 µM; activity change, negative = inhibition: at the top concentration
Method in brief: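 Read-out: Photinus luciferase luminescence; inhibitors lower reporter signal. Insect Schneider cells with Gal4-ROR gamma fusion under metallothionein promoter, UAS reporter; 700 uM final copper sulfate induction, 20 hr, ambient temperature.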
% is scaled to controls: 0 for no effect and ±100 for the full control effect; potency is read from the fitted curve at half-maximal effect.

| SMILES | activity change, negative = inhibition | Potency |
| --- | --- | --- |
| O=C(c1ccco1)N1CCN(C(=O)c2cc(-c3ccccc3F)no2)CC1 | 28.9% (inactive) |  |
| CCOC(=O)/C(C#N)=C/c1ccc(N2CCCCC2)cc1 | 41.1% (inactive) |  |
| CCOCCCN1C(=O)C2C(C(=O)Nc3ccc(OCC)cc3)C3C=CC2(O3)C1C(=O)NC1CCCCC1 (configuration not stated) | -4.56% (inactive) |  |
| CC1CCN(S(=O)(=O)c2ccc3c(ccn3CC(=O)O)c2)CC1 | -0.22% (inactive) |  |
| Cc1ccccc1NC(=S)Nc1cccc([N+](=O)[O-])c1 | -34% (inactive) |  |
| COc1ccc(C2/C(=C(/O)c3ccccc3)C(=O)C(=O)N2C)c(OC)c1 (configuration not stated) | -11.9% (inactive) |  |
| CC(c1ccco1)N(C(=O)Nc1ccccc1)C1CCCCC1 (configuration not stated) | 1.37% (inactive) |  |
| CC(C)C(=O)NC(=S)Nc1ccccc1F |  | 7.08 µM (active) |
| CSc1cccc(NC(=O)CN2C(=O)COc3ccc(S(=O)(=O)N4CCOCC4)cc32)c1 | 8.6% (inactive) |  |
| Cc1c2cnn(CC(=O)NCc3ccccn3)c(=O)c2c(C)n1Cc1ccc(Cl)cc1 | 4.88% (inactive) |  |
| O=C(Nc1cccc(C(F)(F)F)c1)c1cc(Br)cc(Br)c1O |  | 5.01 µM (active) |
| S=c1[nH]nc(COc2ccccc2)n1-c1ccccc1 |  | 3.98 µM (active) |
| Cc1cc(C(F)(F)F)n2ncc(-c3ccccc3)c2n1 | -12.2% [at 0.365 µM] (inactive) |  |
| Cn1c(CCN2CCCC2)nc2cc(NS(=O)(=O)c3ccccc3)ccc21 | -26.1% (inactive) |  |
| O=S(=O)(c1ccc(Br)cc1)c1nc(-c2ccccc2)oc1N1CCOCC1 | 18.9% (inactive) |  |
| CCCCn1c(CN2CCN(CCO)CC2)nc2ccccc21 | -0.635% (inactive) |  |
| CCOc1ccc(/C=N/Nc2nncc(-c3ccccc3)n2)cc1OC | 11.4% (inactive) |  |
| COCCN(C(=O)CCC(=O)Nc1nccs1)C(C(=O)NCCC(C)C)c1ccc(F)cc1 (configuration not stated) | 1.64% (inactive) |  |
| Cc1cccn2c(=O)c3cc(C(=O)NC4CCCCC4)sc3nc12 | 12.6% (inactive) |  |
| O=C(Cn1cnc2ccccc21)Nc1ccccc1-c1ccccc1 | 20.3% (inactive) |  |
| Cc1ccc(/C=N/NC(=S)Nc2cccc(S(=O)(=O)N(C)C)c2)o1 |  | 1.26 µM (active) |
| C/C(=N\Nc1nncc2ccccc12)c1ccc(Cl)c([N+](=O)[O-])c1 | -15.3% (inactive) |  |
| CCOC(=O)N1CCN(Cc2nnc(-c3ccccc3Cl)o2)CC1 | 13.1% (inactive) |  |
| CNC(=S)N/N=C/c1cn(Cc2ccc(C)cc2)c2ccccc12 | 31.1% (inactive) |  |
| CSC(=S)N/N=C/c1c[nH]c2ccccc12 |  | 0.398 µM (active) |
| CC(C)(C)c1ccc(SCCc2ccncc2)cc1 | -15.8% (inactive) |  |

| SMILES | activity change, negative = inhibition | Potency |
| --- | --- | --- |
| O=C(COc1ccccc1)NCCc1nc2ccccc2[nH]1 | 1.23% (inactive) |  |
| COc1ccccc1NC(=O)CSc1nc2sc3c(c2c(=O)n1-c1ccccc1)CCN(C)C3 | 20.1% (inactive) |  |
| CCc1nnc(NS(=O)(=O)c2ccc(NC(=S)NC(=O)/C=C/c3cccs3)cc2)s1 | 15.5% (inactive) |  |
| O=[N+]([O-])c1ccc(N/N=C/c2ccccc2)cc1 | -1.85% (inactive) |  |
| CCOc1ccc(NC(=O)c2ccc(NC(=O)C3CCCO3)cc2)cc1 (configuration not stated) | -12.3% (inactive) |  |
| COc1ccc(N(CC(=O)Nc2cccc3ccccc23)S(C)(=O)=O)c(OC)c1 | 9.57% (inactive) |  |
| O=C(NNC(=S)NC(=O)c1cn(-c2ccccc2)nc1-c1ccccc1)c1ccncc1 |  | 2.82 µM (active) |
| COc1ccc(NC(=O)CSc2nc(SC)ns2)c(OC)c1 | 14.7% (inactive) |  |
| CCn1c(SCC(=O)NCC2CCCO2)nc2cc(S(=O)(=O)N3CCCCC3)ccc21 (configuration not stated) | 29.2% (inactive) |  |
| Cc1cccc(-n2c(C)cc(/C=N\NC(=O)c3cccs3)c2C)c1 |  | 10 µM (active) |
| Cc1cccc(/C(N)=N/OC(=O)c2ccccc2Cl)c1 |  | 0.251 µM (active) |
| CC1CCN(C(=O)/C(=C\c2ccccc2)NC(=O)c2ccccc2)CC1 | -6.2% (inactive) |  |
| CC(C)(C)NS(=O)(=O)c1ccc(NC(=O)C2CCCO2)cc1 (configuration not stated) | 1.02% (inactive) |  |
| O=C(CCN1C(=O)C2C3CCC(C3)C2C1=O)Nc1ccc(Cl)cc1Cl (configuration not stated) | 15% (inactive) |  |
| CCCc1nnc(NC(=O)c2cccs2)s1 | -40% (inactive) |  |
| COc1ccc(C2c3[nH]c4ccccc4c3CCN2CCCn2cccn2)cc1C (configuration not stated) | -4.28% (inactive) |  |
| Cc1ccc(-c2noc(C3CCCN(C(=O)c4cccc(Cl)c4)C3)n2)o1 (configuration not stated) | -1.35% (inactive) |  |
| COc1ccc(CNC(=O)CCN2C(=O)c3ccccc3C2=O)cc1 | -10.3% (inactive) |  |
| COc1cc([N+](=O)[O-])cc([N+](=O)[O-])c1NC(=O)N1CCOCC1 | -23.8% (inactive) |  |
| CC(C)CC(=O)NC(=S)Nc1cc(C(=O)O)ccc1Cl | 7.72% (inactive) |  |
| Cc1ccccc1N1CC(C(=O)Nc2ccc3c(c2)OCO3)CC1=O (configuration not stated) | 19.2% (inactive) |  |
| Clc1ccc(-c2nc3ccccn3c2CN2CCSCC2)cc1 |  | 12.6 µM (active) |
| CCOC(=O)c1c(NC(=O)/C=C/c2ccco2)sc(C)c1C | -29.3% (inactive) |  |
| CCOc1ccccc1NC(=O)C12CC3CC(C1)CC(c1ccc(C)cc1)(C3)C2 | 8.47% (inactive) |  |
| COc1ccc(OC)c(-c2csc(-c3cccs3)n2)c1 | 2.01% (inactive) |  |
| Cc1ccccc1N1CCN(S(=O)(=O)c2ccc3ccccc3c2)CC1 | -16.6% (inactive) |  |
